Laboratory results reported in PubChem BioAssay AID1578 (Sanford-Burnham Center for Chemical Genomics, 2009).
Hit rate of the full screen: of about 290,000 compounds, about 3,000 (1%) were called active. Many of the other results were omitted from the sample, so actives are more common in it than they were. Values without a mark were called inactive. No stated cut-off is given here; in the data, active means inhibition mostly above about 36% (no sharp cut-off); inactive means mostly below about 34%.

assay: NOD1 signaling inhibitors, primary screen, cell-based, luminescence, uHTS (AID 1578); conditions: NOD1-driven NF-kB luciferase reporter cells, at 4 µM, active compounds read high;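 further: HEK-293T reporter cells stimulated with the NOD1 agonist gamma-tri-DAP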

SMILES	inhibition
CCOC(=O)Cc1ccc(NC(=O)c2ccc(C(C)(C)C)cc2)cc1	69.9% (active)
COc1cccc(NC(=O)CC(=O)c2ccc([N+](=O)[O-])cc2)c1	-3.4%
O=C(CSc1nn(-c2ccccc2)c(=S)s1)NC(=O)NCc1ccco1	17.4%
O=C(/C=C/c1cccc(O)c1)c1cccnc1	-20.2%
COc1ccc(/C=N\NC(=O)c2ccccc2)cc1COc1ccc(F)cc1	39.2%
Nc1nnc(SCc2c(F)cccc2Cl)s1	-8.2%
Cc1ccc(-c2cc(C(F)(F)F)c(C#N)c(=O)[nH]2)cc1	1.8%
COc1cc(CNCc2ccc(OC)cc2OC)cc(OC)c1	79.5% (active)
CCOc1ccc(NCCC(O)c2ccc(F)cc2)cc1 (centres undefined)	34.5% (active)
Cc1ccc(NC2CCCN(C(=O)c3cccc(-c4ncc[nH]4)c3)C2)cc1C (centres undefined)	-0.1%
Cc1ccc(C)c(S(=O)(=O)NCc2ccncc2)c1	34.2%
O=C(NC1CCSc2ccccc21)c1cccc(Cl)c1 (centres undefined)	-18.6%
CN1/C(=C\C(=O)C[n+]2cccc(C(N)=O)c2)C(C)(C)c2ccccc21	7.7%
COc1cc(/C=C/C(=O)c2ccc(O)cc2)ccc1OCC#N	29.2%
Cc1ccc2nc(NC(=O)c3ccccn3)sc2c1	109% (active)
C=CCn1c(C)csc1=Nc1ccc(C(=O)O)cc1	-39.1%
C(=N\n1cnnc1)/C1CCCCC1	-17.3%
CC1C/C(=N\NC(N)=S)c2cc(Cl)ccc2S1 (centres undefined)	3.3%
CCC1CCC(C(=O)NC(C(=O)NCCN2CCOCC2)C(C)C)CC1 (centres undefined)	-24.4%
Cc1nn(-c2ccccc2)c(=O)c2ccccc12	-47.4%
Cc1cc(-n2c(C)cc(C(=O)CN3C(=O)NC4(CCCC4)C3=O)c2C)no1	-20.6%
O=C(CN1CCCCCCC1)N/N=C/c1ccc([N+](=O)[O-])o1	8.4%
Cc1cc(C(=O)CSc2nnc3ccccn23)c(C)n1-c1ccccc1	82% (active)
O=C(CN1CCc2ccccc2C1)Nc1cc(S(=O)(=O)N2CCOCC2)ccc1N1CCOCC1	-17.8%
O=C(O)CC1(CC(=O)N2CCN(CCO)CC2)CCCC1	-19.8%

SMILES	inhibition
CCC(=O)Nc1nc2nc(-c3ccccc3)cc(=O)n2[nH]1	0.3%
CC(Sc1nc(N)cc(=O)[nH]1)C(=O)NC1CCCCC1 (centres undefined)	-12%
O=C(c1ccc(Oc2ccccc2)cc1)C1CCCN(C(=O)c2cnccn2)C1 (centres undefined)	-4.3%
Cc1ccccc1-n1c(C)cc(/C=N/Nc2ccc([N+](=O)[O-])cn2)c1C	-119%
COc1ccccc1N1CCN(CC(O)c2ccc3cc[nH]c3c2)CC1 (centres undefined)	-10.9%
Cc1ccc(C)n1-n1c(C)nc2sc(-c3ccccc3)cc2c1=O	-14.6%
O=C(N/N=C/c1ccc(OCc2ccccc2)cc1)c1ccncc1	-35.1%
N#Cc1cc(C(=O)c2ccccc2O)cn(-c2nccs2)c1=O	-9.7%
CCOC(=O)c1c(-c2ccccc2)csc1NC(=O)c1cc(S(=O)(=O)N2CCOCC2)ccc1C	-1.6%
COc1ccc(-c2cc(C(F)(F)F)nc(S(=O)(=O)CCCC(=O)Nc3cc(C)on3)n2)cc1OC	32.1%
CCn1c(C)nc2cc(-c3nc4n(n3)Cc3ccccc3-4)ccc21	94% (active)
OCCN1CCN(c2cc(C(F)(F)F)nc3ccccc23)CC1	-6.8%
COc1ccc(C(=O)Oc2cccc(Nc3ncnc4ccccc34)c2)cc1OC	29.6%
CCCCn1c(=O)[nH]c(=O)c2c1nc(CN1C(=O)c3ccccc3S1(=O)=O)n2CCC	-23.3%
CCN(CC)S(=O)(=O)c1ccc(NS(=O)(=O)c2ccc(F)cc2)cc1	9.7%
COc1cc(OC)cc(C(=O)NC2CC(C)(C)NC(C)(C)C2)c1	83% (active)
O=C(NS(=O)(=O)Nc1ccc(Br)cn1)c1c[nH]c2ccccc12	31.1%
CSc1ccccc1NC(=O)c1ccc(CN2CCOCC2)cc1	-18.3%
Cc1ccc(-c2csc(N(C)C(=O)c3c(C)nn(-c4ccccc4)c3Cl)n2)cc1	33.6%
O=C(Nc1ccc(OCC(F)(F)C(F)F)cc1)c1ccncc1	-18.2%
Cc1cc(C)c(C(=O)NC2CCCc3c2cnn3-c2cccc(C)c2C)o1 (centres undefined)	-10.7%
O=C(COc1ccccc1)NNc1c2ccccc2nc2ccccc12	40.5%
COc1ccc(-n2c(C)cc(C(=O)CCl)c2C)cc1	39.1%
CCCCn1c(SCC(=O)Nc2nnc(C)s2)nnc1-c1ccoc1C	8.6%
O=c1cc(N2CCN(c3ccccc3)CC2)[nH]c(=O)n1-c1ccccc1	-19.3%

SMILES	inhibition
c1ccc(-n2ncc3c(N4CCC5(CC4)OCCO5)ncnc32)cc1	-67%
Oc1ccc2ccccc2c1/C=N/c1nccs1	-6%
Cc1c(/C=N/NC(N)=O)c2ccccn2c1C(=O)c1ccc(F)cc1	15.7%
O=[N+]([O-])c1cc(S(=O)(=O)C(F)(F)F)ccc1Sc1nc2ccccc2[nH]1	46.1%
Cc1cc(C)n(-c2nc3c(c(=O)[nH]c(=O)n3C)n2C(C)C)n1	5.7%
Cc1cc(C(=O)OCC(=O)NC(C)C)c(C)o1	-4%
COC(=O)Cc1c(C)c2ccc(OC3CCCCC3=O)c(C)c2oc1=O (centres undefined)	-8.8%
CCC(=O)c1cccc2c1N=CC1=C(CC(C)(C)CC1=O)N2	-20.6%
CC1=CC(C)(C)Nc2ccc(OC(=O)c3cccnc3)cc21	34.3%
C=C1C(=O)O[C@@H]2[C@H]1[C@@H](OC(=O)/C(C)=C/C)C/C(C)=C\C(=O)/C=C(\C)[C@@H]2O	54.7% (active)
COc1ccc(/C=C/C(O)=C2/C(=O)NC3(C)CC2c2ccccc2O3)c(OC)c1OC (centres undefined)	69.9% (active)
CCC(=O)Nc1nc2nc(C)cc(=O)n2[nH]1	57.1% (active)
CN(C(=O)CSc1ccccc1C(=O)O)C1CCCCC1	-26.5%
CC[n+]1c(/C=C/c2c[nH]c3ccccc23)ccc2cc(C)ccc21	79.9% (active)
CN(CCOCCOc1ccc(Cl)cc1Br)Cc1ccccc1	-30.1%
O=c1[nH]ncc2c3ccccc3n(Cc3ccc(F)cc3)c12	-2.2%
Cc1ccc(NC(=O)Cn2c(=O)cnc3ccccc32)cc1S(=O)(=O)N(C)C	-22.2%
Oc1[nH]c2ccc(Br)cc2c1N=NC(=S)N1CCOCC1	99% (active)
O=C(CCc1[nH]c2ccccc2c1Sc1ccccc1)NCCO	91.3% (active)
COc1c(Cl)cc(Cl)cc1C(=O)Nc1ccc(NC(C)=O)cc1	-17.9%
O=C(CSCc1ccccc1)NNc1c(F)c(F)cc(F)c1F	34.4% (active)
O=C(NC1CCCN(Cc2ccc(Cl)cc2)C1)c1c(F)cccc1F (centres undefined)	-4.9%
O=C(O)CCN1C(=O)c2ccc(Oc3ccc([N+](=O)[O-])cc3)cc2C1=O	-1.1%
O=C(Nc1ncn[nH]1)c1ccccc1O	1.8%
O=C1COc2ccc(S(=O)(=O)NCc3ccccc3)cc2N1	-13.7%

SMILES	inhibition
CCOC(=O)C1CCCN(C2=NC(=O)/C(=C/c3ccc(OC)cc3)S2)C1 (centres undefined)	-6.7%
CCn1c(O)c(N=Nc2ccc3ccccc3n2)c2ccccc21	-7.9%
CCCOC(=O)c1ccc(Cl)c(NC(=O)c2ccc(-c3ccccc3)cc2)c1	3.5%
Cc1cccc2nc(CSc3nc4[nH]ncc4c(=O)n3-c3cccc(Cl)c3)cc(=O)n12	75.3% (active)
COc1ccc(CNC(=O)C(c2ccco2)N(Cc2cccs2)C(=O)Cc2cccs2)cc1 (centres undefined)	2%
O=C(CSC(=S)N1CCCCC1)Nc1nc(-c2ccccc2)c(-c2ccccc2)o1	9.9%
CCOC(=O)CNC(=O)CSc1nnc(NC(=O)c2ccc(S(=O)(=O)N3CCOCC3)cc2)s1	-3.6%
COc1ccc(S(=O)(=O)N2Cc3ccccc3CC2C(=O)N2CCOCC2)cc1 (centres undefined)	3.2%
CCOc1ccc(C(=O)c2ccccc2C(=O)O)cc1OCC	-35.3%
O=C(O)CN1CCCCCC1=O	-31.2%
O=C(c1ccc2c(Cl)c3c(nc2c1)CCCC3)N1CCC(N2CCCCC2)CC1	-13.1%
O=C(NCCCCCCNC(=O)OC1CCS(=O)(=O)C1)OC1CCS(=O)(=O)C1 (centres undefined)	9.3%
COc1cccc(C(=O)C2CCCN(C(=O)CCC3=NNC(=O)CC3)C2)c1 (centres undefined)	-14.9%
FC(F)(F)Oc1ccc(NC(=S)Nc2ccccc2N2CCOCC2)cc1	4.5%
Cc1cc(C)c(C#N)c(SCc2nnc(-c3ccccc3[N+](=O)[O-])o2)n1	-26%
CCOc1ccc(OCc2cccc(C(=O)N(CC)CC)c2)cc1	-59.7%
CCOc1cc(C2/C(=C(/O)c3ccc(OC)cc3)C(=O)C(=O)N2CC2CCCO2)ccc1O (centres undefined)	-1.7%
CCOc1cccc(-c2nnc3sc(-c4ccc(C)cc4)nn23)c1	-0.8%
O=C(NNC(=S)Nc1ccc(Cl)cc1)c1ccccc1OC(F)F	-11.7%
CCN1C(=O)N(S(=O)(=O)C(F)(F)F)[C@@H](c2ccccc2)C(C(=O)OC)=C1C	0.6%
CC1CCC(NC(=O)COc2ccccc2C(N)=O)CC1 (centres undefined)	-22%
Cc1[nH]n(-c2ccccc2)c(=O)c1C=Nc1cccc2cccnc12	45.4%
O=C(COC(=O)C1CC2C=CC1C2)Nc1cccc(S(=O)(=O)N2CCCCC2)c1 (centres undefined)	-18.1%
CCOc1cccc(CNc2ccc(O)cc2)c1OCc1ccccc1Cl	39.2% (active)
